# Assay results published in PubChem BioAssay (EPA / NIEHS).
# The source made the active and inactive calls. Rule for the calls: active = hit-call score of the fitted dose curve at least 0.9, where 1 is the maximum; inactive = score below 0.9.
# How the values were obtained:
# [1] = ATG_ERE_CIS: Attagene CIS-FACTORIAL HepG2 Assay for Estrogen Response Element (ERE) (AID 2282940); conditions: HepG2 ERE cis-reporter, Attagene RNA transcript; actives raise or lower the signal
# Method in brief: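 HepG2 cells transiently transfected with cis-promoter-driven multiplexed reporter transcription units report endogenous TF activity. After 24 h compound exposure, reporter mRNA is quantified by RT-PCR with capillary electrophoresis fluorescence; bidirectional fitting versus DMSO baseline.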
# [2] = ATG_Ets_CIS: Attagene CIS-FACTORIAL HepG2 Assay for human Erythroblast Transformation Specific (ETS) (AID 2282941); conditions: HepG2 ETS cis-reporter transcription, actives raise or lower the signal
# Method in brief: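 HepG2 cells transfected with multiple cis-regulated reporter units measuring endogenous ETS-driven transcription, 24 h after dosing. Reporter mRNA quantified by RT-PCR with capillary electrophoresis; bidirectional fit relative to DMSO.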
# [3] = target: Hepatocyte nuclear factor 3-beta (Homo sapiens) (UniProt Q9Y261); assay: ATG_FoxA2_CIS: Attagene CIS-FACTORIAL HepG2 Assay for human Forkhead box A2 (FOXA2) (AID 2282942); conditions: HepG2 cis-reporter transcription factor activity, 24 h; actives raise or lower the signal
# Hepatocyte nuclear factor 3-beta (Homo sapiens), sequence (Q9Y261 whole entry, looked up): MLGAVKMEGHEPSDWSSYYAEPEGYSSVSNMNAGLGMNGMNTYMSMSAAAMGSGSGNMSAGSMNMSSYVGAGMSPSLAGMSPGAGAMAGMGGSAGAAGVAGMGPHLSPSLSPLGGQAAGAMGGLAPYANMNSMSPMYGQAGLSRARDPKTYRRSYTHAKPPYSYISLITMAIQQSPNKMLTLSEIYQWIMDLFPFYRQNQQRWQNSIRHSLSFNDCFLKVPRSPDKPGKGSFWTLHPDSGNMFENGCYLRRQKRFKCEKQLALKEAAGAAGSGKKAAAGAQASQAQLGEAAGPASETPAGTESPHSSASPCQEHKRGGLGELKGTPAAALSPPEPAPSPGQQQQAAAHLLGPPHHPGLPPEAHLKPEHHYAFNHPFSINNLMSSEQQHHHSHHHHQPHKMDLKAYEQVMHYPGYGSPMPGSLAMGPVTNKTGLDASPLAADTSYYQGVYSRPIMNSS
# Method in brief: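 Endogenous transcription factor activity is captured via cis-element-driven reporter transcripts in transfected HepG2. Total RNA taken at 24 h post-dosing; labelled RT-PCR products resolved by capillary electrophoresis. Gain or loss fitted versus DMSO.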
# [4] = ATG_FoxO_CIS: Attagene CIS-FACTORIAL HepG2 Assay for human Forkhead box O (FoxO) (AID 2282943); conditions: HepG2 Attagene cis-reporter, FoxO element, mRNA; actives raise or lower the signal
# Method in brief: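 Human hepatoma HepG2 cells carry transiently introduced reporter transcription units controlled by cis promoter elements. Chemical treatment lasted 24 h, and mRNA signal was compared with DMSO.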
# [5] = ATG_GATA_CIS: Attagene CIS-FACTORIAL HepG2 Assay for human GATA Binding Protein (AID 2282944); conditions: HepG2 GATA cis-element reporter, Attagene multiplex mRNA; actives raise or lower the signal
# Method in brief: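 HepG2 cells transiently transfected with multiplexed cis-element reporter units reflecting endogenous transcription factor activity; reporter mRNA measured after 24 h dosing by RT-PCR, 6-FAM labeling, HpaI digestion and capillary electrophoresis. Bidirectional fitting versus DMSO baseline.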
# [6] = ATG_GLI_CIS: Attagene CIS-FACTORIAL HepG2 Assay for human Zinc Finger Protein GLI1 (AID 2282945); conditions: HepG2, Attagene cis-factorial reporter mRNA, GLI element; actives raise or lower the signal
# Method in brief: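 Bidirectional curve fits relative to DMSO, using reporter mRNA levels from RT-PCR plus capillary electrophoresis. Cells were HepG2 transiently carrying cis-regulated reporter constructs, harvested 24 h after dosing.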
# [7] = ATG_GRE_CIS: Attagene CIS-FACTORIAL HepG2 Assay for human Glucocorticoid Response Elements (GRE) (AID 2282947); conditions: HepG2 GRE cis-reporter, Attagene multiplex mRNA; actives raise or lower the signal
# Method in brief: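 Assay uses human hepatoma HepG2 cells transfected with cis-promoter reporter units, exposed 24 h. mRNA from reporters detected by RT-PCR plus capillary electrophoresis; DMSO serves as negative control and baseline.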
# [8] = ATG_ISRE_CIS: Attagene CIS-FACTORIAL HepG2 Assay for human Interferon Regulatory Factor 1 (IRF1) binding to an Interferon-Stimulated Response Element (ISRE) (AID 2282948); conditions: HepG2 ISRE cis-reporter (Attagene), mRNA transcription readout; actives raise or lower the signal
# Method in brief: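 Transiently transfected HepG2 cells carrying cis-element reporter units, dosed 24 hours. Reporter mRNA quantified by RT-PCR, fluorescent primer extension, HpaI digestion and capillary electrophoresis. Bidirectional fitting relative to DMSO.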
# [9] = ATG_M_32_CIS: Attagene CIS-FACTORIAL HepG2 Assay for M32 Transcription Factor (Internal Marker) (AID 2282949); conditions: HepG2 Attagene cis-factorial M32 reporter, mRNA; actives raise or lower the signal;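 note: background control marker of the multiplexed CIS panel rather than a real target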
# Method in brief: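 Following 24 h chemical exposure of HepG2 cells transiently expressing cis-promoter reporter constructs, reporter transcript levels were determined by RT-PCR with fluorescent labelling and capillary electrophoresis, then fitted bidirectionally against DMSO.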
# [10] = ATG_M_06_CIS: Attagene CIS-FACTORIAL HepG2 Assay for M06 Transcription Factor (Internal Marker) (AID 2282950); conditions: HepG2 Attagene CIS-FACTORIAL M06 internal marker reporter; actives raise or lower the signal
# Method in brief: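 HepG2 cells transiently transfected with cis-regulated multiple reporter transcription units were exposed to chemical for 24 h; reporter mRNA was quantified by RT-PCR, 6-FAM primer labelling, HpaI digestion and capillary electrophoresis, fitted bidirectionally against DMSO.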
# [11] = target: Hypoxia-inducible factor 1-alpha (Homo sapiens) (UniProt Q16665); assay: ATG_HIF1a_CIS: Attagene CIS-FACTORIAL HepG2 Assay for human Hypoxia Inducible Factor 1 (HIF1A) (AID 2282951); conditions: HepG2 Attagene cis-factorial HIF1a reporter transcription; actives raise or lower the signal
# Hypoxia-inducible factor 1-alpha (Homo sapiens), sequence (Q16665 whole entry, looked up): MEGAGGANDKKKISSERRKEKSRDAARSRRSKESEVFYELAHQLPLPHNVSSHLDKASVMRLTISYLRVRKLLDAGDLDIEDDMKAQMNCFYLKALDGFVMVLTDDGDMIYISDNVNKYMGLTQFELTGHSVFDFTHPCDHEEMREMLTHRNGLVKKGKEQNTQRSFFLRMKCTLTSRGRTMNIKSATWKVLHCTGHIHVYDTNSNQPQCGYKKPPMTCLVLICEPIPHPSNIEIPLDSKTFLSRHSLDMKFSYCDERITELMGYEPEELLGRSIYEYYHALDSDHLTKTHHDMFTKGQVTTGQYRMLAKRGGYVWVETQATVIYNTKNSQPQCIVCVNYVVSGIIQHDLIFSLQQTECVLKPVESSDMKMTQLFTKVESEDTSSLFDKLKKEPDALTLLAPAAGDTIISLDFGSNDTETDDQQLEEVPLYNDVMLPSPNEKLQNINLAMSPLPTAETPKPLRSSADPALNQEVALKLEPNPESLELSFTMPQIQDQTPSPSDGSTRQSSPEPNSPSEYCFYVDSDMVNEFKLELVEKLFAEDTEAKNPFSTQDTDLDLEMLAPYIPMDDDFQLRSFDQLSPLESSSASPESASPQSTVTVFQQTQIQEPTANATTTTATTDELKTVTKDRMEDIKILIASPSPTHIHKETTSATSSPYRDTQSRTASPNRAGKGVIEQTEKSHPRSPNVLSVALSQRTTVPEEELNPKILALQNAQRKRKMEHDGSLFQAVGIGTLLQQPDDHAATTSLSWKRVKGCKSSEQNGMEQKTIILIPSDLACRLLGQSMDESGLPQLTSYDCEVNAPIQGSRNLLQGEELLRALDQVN
# Method in brief: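 Activity is fitted in both directions relative to DMSO. Reporter transcripts are read by RT-PCR, fluorescent primer extension and capillary electrophoresis after 24 h chemical treatment. The cells are HepG2 carrying transiently transfected cis-element-driven reporter units responding to endogenous factors.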
# [12] = target: Hepatocyte nuclear factor 6 (Homo sapiens) (UniProt Q9UBC0); assay: ATG_HNF6_CIS: Attagene CIS-FACTORIAL HepG2 Assay for human Hepatocyte Nuclear Factor 6 (HNF6) (AID 2282952); conditions: HepG2 Attagene cis-factorial HNF6 reporter transcription; actives raise or lower the signal
# Hepatocyte nuclear factor 6 (Homo sapiens), sequence (Q9UBC0 whole entry, looked up): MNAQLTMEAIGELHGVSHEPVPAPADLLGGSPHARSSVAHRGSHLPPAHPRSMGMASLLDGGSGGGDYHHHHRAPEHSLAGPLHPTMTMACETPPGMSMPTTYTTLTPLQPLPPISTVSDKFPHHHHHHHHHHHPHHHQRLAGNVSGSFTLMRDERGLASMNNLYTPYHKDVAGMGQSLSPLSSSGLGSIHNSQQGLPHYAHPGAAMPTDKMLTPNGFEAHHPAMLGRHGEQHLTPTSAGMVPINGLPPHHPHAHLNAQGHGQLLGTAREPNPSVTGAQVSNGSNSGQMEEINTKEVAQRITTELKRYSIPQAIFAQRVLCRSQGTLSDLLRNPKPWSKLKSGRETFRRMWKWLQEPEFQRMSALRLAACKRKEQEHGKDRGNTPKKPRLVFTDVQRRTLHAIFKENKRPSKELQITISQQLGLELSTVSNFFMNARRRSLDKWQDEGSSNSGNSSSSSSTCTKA
# Method in brief: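 Transiently transfected HepG2 cells expressing cis-regulated reporter transcription units were exposed to chemical for 24 h in a 24-well format. Reporter transcript abundance was determined by fluorescence capillary electrophoresis.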
# [13] = target: Heat shock factor protein 1 (Homo sapiens) (UniProt Q00613); assay: ATG_HSE_CIS: Attagene CIS-FACTORIAL HepG2 Assay for human Heat Shock Transcription Factor 1 (HSE) (AID 2282953); conditions: HepG2 HSE cis-reporter, Attagene RNA transcription; actives raise or lower the signal
# Heat shock factor protein 1 (Homo sapiens), sequence (Q00613 whole entry, looked up): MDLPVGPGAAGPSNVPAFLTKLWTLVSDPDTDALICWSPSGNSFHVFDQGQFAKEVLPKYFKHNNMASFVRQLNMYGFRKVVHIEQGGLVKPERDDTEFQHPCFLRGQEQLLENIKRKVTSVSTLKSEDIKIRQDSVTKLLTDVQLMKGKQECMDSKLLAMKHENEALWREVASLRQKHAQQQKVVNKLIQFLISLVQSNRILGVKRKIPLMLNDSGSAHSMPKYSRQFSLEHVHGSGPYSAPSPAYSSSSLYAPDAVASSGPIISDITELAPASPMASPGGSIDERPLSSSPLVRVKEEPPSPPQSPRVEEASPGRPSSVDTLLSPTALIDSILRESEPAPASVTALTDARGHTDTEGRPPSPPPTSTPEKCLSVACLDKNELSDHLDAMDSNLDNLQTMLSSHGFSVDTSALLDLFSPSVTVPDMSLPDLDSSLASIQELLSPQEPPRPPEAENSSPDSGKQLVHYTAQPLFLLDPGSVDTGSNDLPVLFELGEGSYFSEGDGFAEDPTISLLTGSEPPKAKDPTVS
# Method in brief: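 HepG2 cells transiently transfected with multiple reporter transcription units under cis-regulatory promoter control, measuring endogenous transcription factor activity. After 24 h chemical exposure, reporter mRNA quantified by RT-PCR, fluorescent labelling, HpaI digestion and capillary electrophoresis; bidirectional fit versus DMSO.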
# [14] = ATG_MRE_CIS: Attagene CIS-FACTORIAL HepG2 Assay for human Metal Responsive Element (MRE) (AID 2282954); conditions: HepG2 MRE cis-reporter transcription, Attagene multiplex; actives raise or lower the signal
# Method in brief: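 After a 24 h chemical exposure, transiently transfected HepG2 cells yield RNA whose reporter sequences are amplified, FAM-labelled and sized by capillary electrophoresis. Curves are fitted bidirectionally relative to DMSO.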
# [15] = target: Paired box protein Pax-6 (Homo sapiens) (UniProt P26367); assay: ATG_Pax6_CIS: Attagene CIS-FACTORIAL HepG2 Assay for human Paired Box 6 (PAX6) (AID 2282956); conditions: HepG2 CIS-FACTORIAL PAX6 reporter transcription, RNA readout; actives raise or lower the signal
# Paired box protein Pax-6 (Homo sapiens), sequence (P26367 whole entry, looked up): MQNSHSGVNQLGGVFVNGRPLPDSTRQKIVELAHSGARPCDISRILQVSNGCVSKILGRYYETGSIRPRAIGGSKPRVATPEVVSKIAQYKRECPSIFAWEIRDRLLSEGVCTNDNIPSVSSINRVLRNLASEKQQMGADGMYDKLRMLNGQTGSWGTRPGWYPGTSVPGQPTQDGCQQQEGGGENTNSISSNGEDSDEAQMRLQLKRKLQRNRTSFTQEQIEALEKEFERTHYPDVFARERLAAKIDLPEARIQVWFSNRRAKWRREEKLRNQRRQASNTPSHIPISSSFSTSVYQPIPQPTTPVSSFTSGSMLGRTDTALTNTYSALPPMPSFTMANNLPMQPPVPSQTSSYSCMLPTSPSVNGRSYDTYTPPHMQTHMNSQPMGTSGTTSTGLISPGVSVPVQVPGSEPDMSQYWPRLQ
# Method in brief: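 HepG2 cells transiently transfected with cis-promoter-driven multiplexed reporter units sensing endogenous transcription factor activity; 24 h chemical exposure. Reporter mRNA quantified by RT-PCR, 6-FAM labelling, HpaI digestion and capillary electrophoresis; bidirectional fit versus DMSO baseline.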
# [16] = ATG_PXRE_CIS: Attagene CIS-FACTORIAL HepG2 Assay for human Pregnane X Receptor Element (PXRE) (AID 2282957); conditions: HepG2 Attagene CIS-FACTORIAL PXRE reporter, mRNA; actives raise or lower the signal
# Method in brief: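 Cis-element reporter mRNA in human hepatoma HepG2 cells is measured 24 h post-dosing by RT-PCR, primer-extension labeling and capillary electrophoresis; gain or loss of signal is fitted relative to DMSO.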
# [17] = ATG_RORE_CIS: Attagene CIS-FACTORIAL HepG2 Assay for human RAR-related Orphan Receptor Element (RORE) (AID 2282959); conditions: HepG2 Attagene cis-factorial RORE reporter, mRNA; actives raise or lower the signal
# Method in brief: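 RORE reporter transcripts reflecting endogenous factor activity were read after 24 h compound exposure of transfected HepG2 cells, using reverse transcription, PCR, fluorescent labelling and capillary electrophoresis sizing. Gain or loss fitted against DMSO.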
# [18] = ATG_PBREM_CIS: Attagene CIS-FACTORIAL HepG2 Assay for human Phenobarbital-responsive Enhancer Module (PBREM) (AID 2282955); conditions: HepG2 PBREM cis-reporter, Attagene multiplexed transcription; actives raise or lower the signal
# Method in brief: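 Endogenous transcription factor activity was read from reporter transcripts in transiently transfected human HepG2 liver cells after 24 h dosing. RT-PCR products were fluorescently labelled, HpaI-cut and sized by capillary electrophoresis; activity fitted bidirectionally against DMSO baseline.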
# [19] = ATG_PPRE_CIS: Attagene CIS-FACTORIAL HepG2 Assay for human Peroxisome Proliferator-activated Response Element (PPRE) (AID 2282958); conditions: HepG2 PPRE cis-element reporter, Attagene transcription factor profiling; actives raise or lower the signal
# Method in brief: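 Endogenous PPRE-driven transcription is measured in HepG2 cells carrying transfected multi-reporter constructs. Reporter transcripts are quantified by RT-PCR, HpaI digestion and capillary electrophoresis 24 h after dosing. DMSO baseline, bidirectional fit.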
structure (smiles),measurement,setting,value
C=C(C)C(=O)OCC(CC)CCCC (configuration not stated),outcome,[1],inactive
same,outcome,[2],inactive
same,outcome,[3],inactive
same,outcome,[4],inactive
same,outcome,[5],inactive
same,outcome,[6],inactive
same,outcome,[7],inactive
same,outcome,[8],inactive
same,outcome,[9],inactive
same,outcome,[10],inactive
same,outcome,[11],inactive
same,outcome,[12],inactive
same,outcome,[13],inactive
same,outcome,[14],inactive
same,outcome,[15],inactive
same,outcome,[16],inactive
same,outcome,[17],inactive
CC(O)(CS(=O)(=O)c1ccc(F)cc1)C(=O)Nc1ccc(C#N)c(C(F)(F)F)c1 (configuration not stated),outcome,[1],inactive
same,outcome,[2],inactive
same,outcome,[3],inactive
same,outcome,[4],inactive
same,outcome,[5],inactive
same,outcome,[6],inactive
same,outcome,[7],inactive
same,outcome,[8],inactive
same,outcome,[9],inactive
same,outcome,[10],inactive
same,outcome,[11],inactive
same,outcome,[12],inactive
same,outcome,[13],inactive
same,AC50,[14],72.3 µM (active)
same,outcome,[18],inactive
same,outcome,[15],inactive
same,outcome,[19],inactive
same,outcome,[17],inactive
CCNc1nc(NCC)nc(SC)n1,outcome,[1],inactive
same,outcome,[2],inactive
same,outcome,[3],inactive
same,outcome,[4],inactive
same,outcome,[5],inactive
same,outcome,[6],inactive
same,outcome,[7],inactive
same,outcome,[8],inactive
same,outcome,[9],inactive
same,outcome,[10],inactive
same,outcome,[11],inactive
same,outcome,[12],inactive
same,outcome,[13],inactive
same,outcome,[18],inactive
same,outcome,[15],inactive
same,AC50,[16],27.9 µM (active)
same,outcome,[17],inactive
CCCCC(CC)C(=O)Cl (configuration not stated),outcome,[1],inactive
same,outcome,[2],inactive
same,outcome,[3],inactive
same,outcome,[4],inactive
same,outcome,[5],inactive
same,outcome,[6],inactive
same,outcome,[7],inactive
same,outcome,[8],inactive
same,outcome,[9],inactive
same,outcome,[10],inactive
same,outcome,[11],inactive
same,outcome,[12],inactive
same,outcome,[13],inactive
same,outcome,[14],inactive
same,outcome,[18],inactive
same,outcome,[15],inactive
same,outcome,[19],inactive
same,outcome,[17],inactive
O=CCCl,outcome,[1],inactive
same,outcome,[2],inactive
same,outcome,[3],inactive
same,AC50,[4],26.6 µM (active)
same,outcome,[5],inactive
same,AC50,[6],25.5 µM (active)
same,outcome,[7],inactive
same,AC50,[8],51.9 µM (active)
same,outcome,[9],inactive
same,outcome,[10],inactive
same,AC50,[11],55 µM (active)
same,AC50,[12],32.6 µM (active)
same,AC50,[13],48.6 µM (active)
same,AC50,[18],25.2 µM (active)
same,AC50,[15],42.5 µM (active)
same,AC50,[16],37.2 µM (active)
same,outcome,[17],inactive
N#Cc1ccc(Cl)cc1,outcome,[1],inactive
same,outcome,[2],inactive
same,outcome,[3],inactive
same,outcome,[4],inactive
same,outcome,[5],inactive
same,outcome,[6],inactive
same,outcome,[7],inactive
same,outcome,[8],inactive
same,outcome,[9],inactive
same,outcome,[10],inactive
same,outcome,[11],inactive
same,outcome,[12],inactive
same,outcome,[13],inactive
same,outcome,[18],inactive
same,outcome,[15],inactive
same,AC50,[16],54.6 µM (active)
same,outcome,[17],inactive
O=C(NC(=O)c1c(F)cccc1F)Nc1cc(Cl)c(F)c(Cl)c1F,outcome,[1],inactive
same,outcome,[2],inactive
same,outcome,[3],inactive
same,outcome,[4],inactive
same,outcome,[5],inactive
same,outcome,[6],inactive
same,outcome,[7],inactive
same,outcome,[8],inactive
same,outcome,[9],inactive
same,outcome,[10],inactive
same,outcome,[11],inactive
same,outcome,[12],inactive
same,outcome,[13],inactive
same,outcome,[14],inactive
same,outcome,[18],inactive
same,outcome,[15],inactive
same,outcome,[19],inactive
same,outcome,[17],inactive
